Data on 13 compounds can be found in PubChem BioAssay (NCI).

Some test systems named below: SR leukemia; RPMI-8226 leukemia; OVCAR-8 ovarian; OVCAR-5 ovarian; OVCAR-4 ovarian; SK-OV-3 ovarian; IGROV1 ovarian; OVCAR-3 ovarian; HS 578T breast; NCI/ADR-RES ovarian.
Assay in all cases: NCI-60 one-dose screen, 48 h (100 = growth as untreated, 0 = no growth, -100 = all killed)
Common to all, as to conditions: 10 µM unless noted

Compounds without any hit were thinned out: in the full panel of roughly 83,000, 20% have a hit.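 Results are percent growth after 48 hours of single-concentration exposure. 100 means growth as in untreated cells, lower positive values show inhibition; negative values down to -100 show cell death.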 Values without a mark were called inactive. Active and inactive are the calls of the source. The calls were made as follows: active = growth percent below 10; inactive = the rest.

`O=C1c2ccccc2CCC12OC2c1cn(-c2ccccc2)nc1-c1ccc(Cl)cc1` (stereo not given): the growth in the assay on SR leukemia is 70.4%; in the assay with RPMI-8226 leukemia it was 81.3%; with OVCAR-8 ovarian, 94.5%; with OVCAR-5 ovarian, 111%; with OVCAR-4 ovarian, 99.2%; in the assay with SK-OV-3 ovarian it was 111%. Moreover, the growth with IGROV1 ovarian was 95.1%; in the assay on OVCAR-3 ovarian, 115%; in the assay on HS 578T breast, 93.3%; with NCI/ADR-RES ovarian it was 102%.
Regarding `CC1(C)NCCC[C@]2(C)[C@H]3CC(=O)[C@H]4[C@@H]5C[C@](C)(CO)CC[C@]5(C)CC[C@@]4(C)[C@]3(C)CC[C@@H]12`, the growth was 82% in the assay with SR leukemia; 95% in the assay on RPMI-8226 leukemia; 114% in the assay with OVCAR-8 ovarian; 98.3% in the assay on OVCAR-5 ovarian; 92% with OVCAR-4 ovarian; 110% with SK-OV-3 ovarian. In addition, the growth with IGROV1 ovarian was 98.1%; with OVCAR-3 ovarian, 89.8%; in the assay on HS 578T breast, 99.4%; in the assay with NCI/ADR-RES ovarian, 105%.
Turning to `CCCCNC(=O)Oc1ccc(/C(=C(\C)c2ccccc2)c2ccc(OCCN3CCCCC3)cc2)cc1`, the growth in the assay with SR leukemia is 0.363% (active); in the assay on RPMI-8226 leukemia it was 42.7%; in the assay with OVCAR-8 ovarian it was 71.9%; in the assay with OVCAR-5 ovarian, 89.5%; in the assay on OVCAR-4 ovarian it was 75.4%; in the assay on SK-OV-3 ovarian it was 71.6%. For the same compound, the growth is 76.9% with IGROV1 ovarian, 64.7% in the assay with OVCAR-3 ovarian, 56.9% in the assay on HS 578T breast and 63.1% with NCI/ADR-RES ovarian.
On to `O=C(C[n+]1cccc2ccccc21)c1ccc(O)c(O)c1`, for which the growth in the assay with SR leukemia was 7.71% (active); in the assay on RPMI-8226 leukemia, 17.4%; with OVCAR-8 ovarian, 49.2%; with OVCAR-5 ovarian, 88%; with OVCAR-4 ovarian, 55.1%; in the assay on SK-OV-3 ovarian, 120%. Besides, the growth in the assay on IGROV1 ovarian was 48.5%; in the assay with OVCAR-3 ovarian, 35.7%; with HS 578T breast, 90.6%; in the assay on NCI/ADR-RES ovarian it was 75.4%.
In the case of `NC1=NN=C(N)C1=Cc1cc2ccccc2n2nnnc12`, the growth was 94.4% with SR leukemia; 105% in the assay on RPMI-8226 leukemia; 98.1% with OVCAR-8 ovarian; 108% in the assay on OVCAR-5 ovarian; 105% in the assay on OVCAR-4 ovarian; 91.7% with SK-OV-3 ovarian. Besides, the growth in the assay on IGROV1 ovarian is 103%; with OVCAR-3 ovarian it was 105%; in the assay with HS 578T breast, 94.7%; with NCI/ADR-RES ovarian, 105%.
Take `O=S(=O)(NCCNc1nccc(-c2c(-c3cccc(F)c3)nc3sccn23)n1)c1ccc(Br)cc1`: the growth was 31.7% with SR leukemia; 58% with RPMI-8226 leukemia; 45.5% with OVCAR-8 ovarian; 83.6% with OVCAR-5 ovarian; 47% in the assay on OVCAR-4 ovarian; 77.3% with SK-OV-3 ovarian. The growth is 8.47% (active) in the assay with IGROV1 ovarian, 62.4% in the assay with OVCAR-3 ovarian, 63.6% in the assay with HS 578T breast and 61.8% with NCI/ADR-RES ovarian.
In the case of `CNC(=O)c1cccc(Cn2nc(C)c(NC(=O)c3ccc(COc4ccc(C(F)(F)F)cc4C)cc3)c2C)c1`, the growth in the assay with SR leukemia was 23.3%; with RPMI-8226 leukemia, 27.3%; with OVCAR-8 ovarian, 33.9%; in the assay on OVCAR-5 ovarian it was 100%; with OVCAR-4 ovarian, 29.6%; with SK-OV-3 ovarian, 70.9%. The growth with IGROV1 ovarian was 63.8%; with OVCAR-3 ovarian it was 34%; with HS 578T breast, 84.9%; in the assay with NCI/ADR-RES ovarian it was 35.4%.
As for `CCOC(=O)CSc1nc2ccccc2c(=O)n1Cc1ccc(S(N)(=O)=O)cc1`, the growth in the assay with SR leukemia is 99.6%; in the assay with RPMI-8226 leukemia, 98.2%; with OVCAR-8 ovarian, 101%; in the assay on OVCAR-5 ovarian, 97.5%; with OVCAR-4 ovarian, 116%; in the assay with SK-OV-3 ovarian, 107%. In addition, the growth is 105% in the assay with IGROV1 ovarian, 112% in the assay on OVCAR-3 ovarian, 97.9% in the assay with HS 578T breast and 104% with NCI/ADR-RES ovarian.
`S=c1cc(S)c2cc(Br)ccc2[nH]1`: the growth in the assay with SR leukemia is 94.1%; in the assay on RPMI-8226 leukemia, 96.7%; in the assay on OVCAR-8 ovarian, 91.5%; in the assay with OVCAR-5 ovarian it was 114%; in the assay with OVCAR-4 ovarian, 92.6%; in the assay on SK-OV-3 ovarian, 98.6%. Also, the growth in the assay with IGROV1 ovarian is 89.5%; with OVCAR-3 ovarian, 100%; in the assay on HS 578T breast, 109%; in the assay on NCI/ADR-RES ovarian, 101%.
In the case of `Cc1ccc(/C=C(/C#N)n2nnc3cccc(F)c32)cc1`, the growth in the assay on SR leukemia was 9.82% (active); in the assay with RPMI-8226 leukemia it was -4.51% (active); in the assay with OVCAR-8 ovarian it was 8.47% (active); with OVCAR-5 ovarian, 0.132% (active); in the assay with OVCAR-4 ovarian, 23%; in the assay on SK-OV-3 ovarian, 27.8%. For the same compound, the growth in the assay with IGROV1 ovarian is 17.6%; in the assay on OVCAR-3 ovarian, -53.2% (active); in the assay with HS 578T breast, -14.8% (active); in the assay with NCI/ADR-RES ovarian, -33.1% (active).
`COc1ccc(-c2[nH][nH]c(=O)c2-c2nc3ccccc3s2)cc1`: the growth is 99.2% in the assay on SR leukemia; 99.4% in the assay on RPMI-8226 leukemia; 106% with OVCAR-8 ovarian; 105% in the assay on OVCAR-5 ovarian; 109% in the assay on OVCAR-4 ovarian; 106% in the assay on SK-OV-3 ovarian. In addition, the growth in the assay on IGROV1 ovarian is 105%; in the assay on OVCAR-3 ovarian it was 110%; in the assay with HS 578T breast, 107%; in the assay on NCI/ADR-RES ovarian, 97.7%.
For the compound `Cc1ccc(NC(=O)Cc2ccc(/C=C/C(=O)c3ncc[nH]3)cc2)cc1`, the growth is 7.24% (active) in the assay with SR leukemia; -11.4% (active) with RPMI-8226 leukemia; 8.42% (active) in the assay on OVCAR-8 ovarian; 64.2% in the assay with OVCAR-5 ovarian; 58% with OVCAR-4 ovarian; 84.4% in the assay with SK-OV-3 ovarian. For the same compound, the growth in the assay with IGROV1 ovarian was 57.6%; with OVCAR-3 ovarian it was 15.3%; with HS 578T breast, 42.9%; in the assay with NCI/ADR-RES ovarian, 38.3%.
As for `CCCNC(=O)Oc1ccc(/C(=C(\C)c2ccccc2)c2ccc(OCCCN(C)C)cc2)cc1`, the growth with SR leukemia was 4.87% (active); in the assay with RPMI-8226 leukemia, 63.4%; with OVCAR-8 ovarian, 86.6%; in the assay on OVCAR-5 ovarian, 80.5%; in the assay on OVCAR-4 ovarian it was 79.7%; with SK-OV-3 ovarian, 71.9%. The growth in the assay on IGROV1 ovarian was 89.5%; with OVCAR-3 ovarian, 83%; with HS 578T breast, 55.3%; in the assay on NCI/ADR-RES ovarian, 77.7%.
